Inconclusive results are not listed. Calls of active or inactive are those of the source. Calls come from the whole dose curve; as a rule, active = well fitted cell-killing curve with a large enough effect; inconclusive = small, poorly fitted or top-dose-only effect, or effect the other way; inactive = flat fitted curve, though single readings scatter.
Key:
Assay in all cases: Primary qHTS to identify gynecologic anti-cancer compounds using libraries of approved drugs and bioactive compounds (AID 1345084); note: nearly all actives have a fitted effect of over 55% in size
C33A = details: Gynecologic cancer cell panel viability, ATPlite luminescence, 48 h; series mostly up to 57.5 µM
Outline: (§1)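 Measured: luminescence after ATPlite addition (15 min, RT). Exposure: 48 h, 37 C, 5% CO2.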

CAOV3 = details: Gynecologic cancer cell panel viability, ATPlite luminescence, 48 h; series mostly up to 57.5 µM
Outline: as §1

CASKI = details: Gynecologic cancer cell panel viability, ATPlite luminescence, 48 h; series mostly up to 57.5 µM
Outline: as §1

Es-2 = details: Gynecologic cancer cell panel viability, ATPlite luminescence, 48 h; series mostly up to 57.5 µM
Outline: as §1

HeLa = details: Gynecologic cancer cell panel viability, ATPlite luminescence, 48 h; series mostly up to 57.5 µM
Outline: as §1

Hek293T = details: Gynecologic cancer cell panel viability, ATPlite luminescence, 48 h, control line for the selectivity index; series mostly up to 57.5 µM
Outline: as §1

JEG-3 = details: Gynecologic cancer cell panel viability, ATPlite luminescence, 48 h; series mostly up to 57.5 µM
Outline: as §1

OV90 = details: Gynecologic cancer cell panel viability, ATPlite luminescence, 48 h; series mostly up to 57.5 µM
Outline: as §1

PA-1 = details: Gynecologic cancer cell panel viability, ATPlite luminescence, 48 h; series mostly up to 57.5 µM
Outline: as §1

SKOV3 = details: Gynecologic cancer cell panel viability, ATPlite luminescence, 48 h; series mostly up to 57.5 µM
Outline: as §1

Tov-21-G = details: Gynecologic cancer cell panel viability, ATPlite luminescence, 48 h; series mostly up to 57.5 µM
Outline: as §1

Tov112D = details: Gynecologic cancer cell panel viability, ATPlite luminescence, 48 h; series mostly up to 57.5 µM
Outline: as §1
% is set by controls: 0 for no effect and ±100 for the full control effect.

Cc1cc(C)nc(NS(=O)(=O)c2ccc(NC(=S)NC(=O)COc3ccc(Br)cc3Cl)cc2)n1
inactive: Potency (C33A) | Potency (CAOV3) | Potency (CASKI) | Potency (Es-2) | Potency (HeLa) | Potency (Hek293T) | Potency (JEG-3) | Potency (OV90) | Potency (PA-1) | Potency (SKOV3) | Potency (Tov-21-G) | Potency (Tov112D)

Cn1cc(-c2ccc3nnc(Sc4ccc5nn(C)cc5c4)n3n2)cn1
inactive: Potency (C33A) | Potency (CAOV3) | Potency (CASKI) | Potency (Es-2) | Potency (HeLa) | Potency (Hek293T) | Potency (JEG-3) | Potency (OV90) | Potency (PA-1) | Potency (SKOV3) | Potency (Tov-21-G) | Potency (Tov112D)

CCOCCn1nc(CC)c2nc(N3CCC(C(=O)O)CC3)nc(Nc3cc(C)ccn3)c21
inactive: Potency (C33A) | Potency (CAOV3) | Potency (CASKI) | Potency (Es-2) | Potency (HeLa) | Potency (Hek293T) | Potency (JEG-3) | Potency (OV90) | Potency (PA-1) | Potency (SKOV3) | Potency (Tov-21-G) | Potency (Tov112D)

Cc1ccc(NC(=O)C(=O)NC2CC(C)(C)NC(C)(C)C2)cc1
inactive: Potency (C33A) | Potency (CAOV3) | Potency (CASKI) | Potency (Es-2) | Potency (HeLa) | Potency (Hek293T) | Potency (JEG-3) | Potency (OV90) | Potency (PA-1) | Potency (SKOV3) | Potency (Tov-21-G) | Potency (Tov112D)

Nc1nc2c(ncn2[C@@H]2O[C@@H]3COP(=O)(O)O[C@H]3[C@H]2O)c(=O)[nH]1
inactive: Potency (C33A) | Potency (CAOV3) | Potency (CASKI) | Potency (Es-2) | Potency (HeLa) | Potency (Hek293T) | Potency (JEG-3) | Potency (OV90) | Potency (PA-1) | Potency (SKOV3) | Potency (Tov-21-G) | Potency (Tov112D)

Cc1nc2sc(C(=O)NCc3ccncc3)c(N)c2c(C)c1Cl
inactive: Potency (C33A) | Potency (CAOV3) | Potency (CASKI) | Potency (Es-2) | Potency (HeLa) | Potency (Hek293T) | Potency (JEG-3) | Potency (OV90) | Potency (PA-1) | Potency (SKOV3) | Potency (Tov-21-G) | Potency (Tov112D)

CCCn1c(=O)c2[nH]c(-c3ccc(OCC(=O)O)cc3)nc2n(CCC)c1=O
inactive: Potency (C33A) | Potency (CAOV3) | Potency (CASKI) | Potency (Es-2) | Potency (HeLa) | Potency (Hek293T) | Potency (JEG-3) | Potency (OV90) | Potency (PA-1) | Potency (SKOV3) | Potency (Tov-21-G) | Potency (Tov112D)

COc1ccc(/C=C/C(=O)O[C@H]2[C@H](O[C@H]3[C@@H]4C=CO[C@@H](O[C@@H]5O[C@H](CO)[C@@H](O)[C@H](O)[C@H]5O)[C@@H]4[C@@]4(CO)O[C@@H]34)O[C@@H](C)[C@H](O)[C@H]2OC(C)=O)cc1
inactive: Potency (C33A) | Potency (CAOV3) | Potency (CASKI) | Potency (Es-2) | Potency (HeLa) | Potency (Hek293T) | Potency (JEG-3) | Potency (OV90) | Potency (PA-1) | Potency (SKOV3) | Potency (Tov-21-G) | Potency (Tov112D)

CC1CCCCN1S(=O)(=O)c1ccc(N2CCCC2=O)cc1 (stereo not drawn)
inactive: Potency (C33A) | Potency (CAOV3) | Potency (CASKI) | Potency (Es-2) | Potency (HeLa) | Potency (Hek293T) | Potency (JEG-3) | Potency (OV90) | Potency (PA-1) | Potency (SKOV3) | Potency (Tov-21-G) | Potency (Tov112D)

COc1cc(/C=C/C(=O)OC[C@H]2O[C@@](CO)(O[C@H]3O[C@H](CO)[C@@H](O)[C@H](O)[C@H]3O)[C@@H](OC(=O)/C=C/c3ccc(O)c(OC)c3)[C@@H]2O)ccc1O
inactive: Potency (C33A) | Potency (CAOV3) | Potency (CASKI) | Potency (Es-2) | Potency (HeLa) | Potency (Hek293T) | Potency (JEG-3) | Potency (OV90) | Potency (PA-1) | Potency (SKOV3) | Potency (Tov-21-G) | Potency (Tov112D)

C[C@@H]1O[C@@H](O[C@H]2[C@H](OC(=O)[C@]34CCC(C)(C)C[C@H]3C3=CCC5[C@@]6(C)C[C@H](O)[C@H](O[C@@H]7O[C@H](CO)[C@@H](O[C@H]8OC[C@](O)(CO)[C@H]8O)[C@H](O)[C@H]7O)[C@@](C)(CO)C6[C@H](O)C[C@@]5(C)[C@]3(C)C[C@H]4O)OC[C@H](O)[C@@H]2O)[C@H](O)[C@H](O)[C@H]1O[C@@H]1OC[C@@H](O)[C@H](O[C@@H]2OC[C@](O)(CO)[C@H]2O)[C@H]1O (stereo partly drawn)
inactive: activity change, negative = cytotoxicity (C33A) -2.68% [at 6.55 µM] | activity change, negative = cytotoxicity (CAOV3) -10.4% [at 6.55 µM] | activity change, negative = cytotoxicity (CASKI) -0.0524% [at 6.55 µM] | activity change, negative = cytotoxicity (Es-2) 0.233% [at 6.55 µM] | activity change, negative = cytotoxicity (HeLa) -3.15% [at 6.55 µM] | activity change, negative = cytotoxicity (Hek293T) 2.67% [at 6.55 µM] | activity change, negative = cytotoxicity (JEG-3) 23.3% [at 6.55 µM] | activity change, negative = cytotoxicity (OV90) -28.7% [at 6.55 µM] | activity change, negative = cytotoxicity (PA-1) 18.7% [at 6.55 µM] | activity change, negative = cytotoxicity (SKOV3) 13.1% [at 6.55 µM] | activity change, negative = cytotoxicity (Tov-21-G) -9.27% [at 6.55 µM] | activity change, negative = cytotoxicity (Tov112D) -0.812% [at 6.55 µM]

C=C1[C@H](OC(C)=O)[C@H]2[C@@H](OC(C)=O)[C@](C)(OC(C)=O)C[C@]2(OC(C)=O)C(=O)[C@H](C)/C=C/C(C)(C)C(=O)[C@H](OC(=O)C(C)C)[C@H]1OC(C)=O
inactive: Potency (C33A) | Potency (CAOV3) | Potency (CASKI) | Potency (Es-2) | Potency (HeLa) | Potency (Hek293T) | Potency (JEG-3) | Potency (OV90) | Potency (PA-1) | Potency (SKOV3) | Potency (Tov-21-G) | Potency (Tov112D)

O=C(Nc1ccc(S(=O)(=O)Nc2nccs2)cc1)C(c1ccccc1)c1ccccc1
inactive: Potency (C33A) | Potency (CAOV3) | Potency (CASKI) | Potency (Es-2) | Potency (HeLa) | Potency (Hek293T) | Potency (JEG-3) | Potency (OV90) | Potency (PA-1) | Potency (SKOV3) | Potency (Tov-21-G) | Potency (Tov112D)

C=C1CCC2C(C(C)(C)O)CCC2(C)CC(O)C(=C)CCC1O (stereo not drawn)
inactive: Potency (C33A) | Potency (CAOV3) | Potency (CASKI) | Potency (Es-2) | Potency (HeLa) | Potency (Hek293T) | Potency (JEG-3) | Potency (OV90) | Potency (PA-1) | Potency (SKOV3) | Potency (Tov-21-G) | Potency (Tov112D)
